Peg3 promoter – inhibitors of Peg3 promoter; HeLa PEG-Prom luciferase reporter, luminescence, overnight; inhibition, % at 20 µM; 360,000 tested, 1.7% active; AID 588405;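 active = inhibition of at least 50% at 20 µM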
TRPM1 prom inh – inhibitors of MITF-driven TRPM1 promoter in melanoma cells | SK-MEL-5 TRPM1 promoter luciferase, 24 h | inhibition, % at 12.5 µM | 330,000 tested, 0.83% active | AID 488899;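 active = mean inhibition across replicates of 60% or more, whatever share of single replicates reaches that level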
KKLEB cytotox – reduces viability of KKLEB cystic fibrosis airway cells. KKLEB CF airway cells viability, ATPlite luminescence, overnight; active compounds read low; cells stimulated with P. aeruginosa culture filtrate. activity change (cytotoxicity), % at 5 µM. 360,000 tested, 0.36% active;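 active = corrected activity change at or below -50% at 5 µM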
CF NFkB block – inhibitors of cystic fibrosis induced NF-kB. KKLEB NF-kB-GFP reporter, PAF-induced, GFP fluorescence overnight. inhibition, % at 5 µM. 360,000 tested, 0.86% active;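 active = at least 50% inhibition at 5 µM, scaled per plate between neutral and stimulator controls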;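 also: PAF is a Pseudomonas aeruginosa culture filtrate used as stimulus; plate controls were PAF-stimulated DMSO wells for no effect and unstimulated DMSO wells for full effect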
HIF-2a block – HIF-2a inhibition. 786-0 RCC cells HIF-2a reporter, luciferase luminescence, overnight. inhibition, % at 18.8 µM. 360,000 tested, 0.72% active. AID 624352;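 active = inhibition of the luminescence signal of 40% or more relative to plate controls, in a single-dose primary screen at 18.75 µM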
Shn3 3UTR inh – inhibitors of Schnurri-3 3'UTR reporter in osteoblasts. Clone20 osteoblast Shn3 3'UTR firefly luciferase, 24 h. inhibition, % at 12.5 µM. 360,000 tested, 0.52% active;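 active = mean inhibition of at least 75% with every replicate also reaching 75%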;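 also: 0% = median of neutral control wells and 100% = pilot-screen positive control compound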
Active calls of the source: *; . = no result shown. Most compounds without a hit are left out; they make up all but 2.8% or so of the library.

SMILES	Peg3 promoter	TRPM1 prom inh	KKLEB cytotox	CF NFkB block	HIF-2a block	Shn3 3UTR inh
COc1ccc(-c2csc(N(Cc3ccccc3)C(=O)COc3ccc(Cl)cc3)n2)cc1	70*	2	-26	20	8	-6
O=S(=O)(c1cccc(COc2c(Cl)cccc2Cl)c1)N1CCOCC1	28	1	4	3	7	-3
Cc1nc2ccccc2c2c1CC(C(C)(Cl)Br)O2 (configuration not stated)	6	26	-5	25	5	90*
COc1cccc(/C=C2\Sc3ccc(C(=O)NCc4cccnc4)cc3N(C)C2=O)c1	19	2	-3	-16	33	-1
O=C(CSc1ccc(Cl)cc1)N/N=C/c1ccc([N+](=O)[O-])o1	-29	62*	-9	-8	-34	-15
CSCCC(NC(=O)c1cccc(C)c1)C(=O)OCN1C(=O)c2ccccc2C1=O (configuration not stated)	6	6	11	-18	12	-17
O=C(O)CCCN1C(=O)/C(=C\c2ccco2)SC1=S	24	20	0	4	55*	-4
CCCCCCCCNCCS(=O)(=O)NCc1ccccc1	64*	-3	-29	6	-7	3
Cc1ccc(OCC(=O)Nc2ccc(O)c(-c3nc4ccccc4o3)c2)cc1	52*	42	-61*	70*	5	34
O=C(Cn1sc2ccccc2c1=O)N1CCN(C(=O)c2ccco2)CC1	-37	4	4	-10	-42	-20
Cc1nnsc1C(=O)N/N=C/c1ccc2ccccc2c1O	44	69*	-2	1	3	81
CC(C)c1nc(SCC(=O)Nc2cccc(C(F)(F)F)c2)c2c(=O)n(C)c(=O)n(C)c2n1	15	.	-3	20	10	86*
CC(=O)c1ccc(NS(=O)(=O)c2ccc(C)cc2)cc1	11	-10	-1	-10	3	1
CC1CCN(S(=O)(=O)c2ccc(NC(=O)Cn3nnc(-c4ccccc4)n3)cc2)CC1	26	8	-15	-18	18	26
O=C(Cc1cccs1)N/N=C\c1ccc([N+](=O)[O-])s1	-37	52	6	5	-62	14
CN(C)CCCNc1nc2cc(-c3cccc(Cl)c3)sc2c(=O)n1C	91*	.	-9	-43	-54	-15
CC(Sc1nc2ccccc2c(=O)n1C)C(=O)Nc1ccc2c(c1)OCCO2 (configuration not stated)	5	19	3	2	2	86*
O=C(N/N=C/c1ccccn1)c1cc(-c2ccc(Br)cc2)nc2ccccc12	75*	66*	5	-27	-30	55
Cc1cccc(C(=O)OCC(=O)c2c(C)[nH]c3ccccc23)c1O	-288	-81	0	34	-205	-42
COC(=O)c1c(NC(=O)c2ccc(OC(C)C)cc2)sc2c1CC(C)(C)NC2(C)C	98*	7	-14	22	-7	12
CCCS(=O)(=O)Nc1ccc(Nc2c3ccccc3nc3ccccc23)c(OC)c1	37	75*	-23	-152	30	88*
CC1(C)Cc2c(sc(NC(=O)c3ccc(C(=O)c4ccccc4)cc3)c2C(N)=O)C(C)(C)N1	83*	39	-33	45	25	36
COc1ccc(CNC(=O)C(c2cccs2)N(Cc2ccco2)C(=O)Cc2cccs2)cc1 (configuration not stated)	57*	-7	-10	4	5	8
c1nc(NCc2ccc3c(c2)OCO3)c2cc(-c3ccc4c(c3)OCCO4)ccc2n1	-12	6	8	10	-6	-23

From PubChem
